Test results published in PubChem BioAssay (NCI).
This is part of a sample that, as a whole, favours compounds with a hit. Of some 79,000 tested, about 15% had one in any assay. Values without a mark were called inactive. Active and inactive are the calls of the source. No stated cut-off is given here; in the data, active means growth inhibition above about 70%; inactive means the rest.

Experiments:
[1] = NCI Yeast Anticancer Drug Screen. Data for the rad50 strain (AID 155);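 further: 0% = growth of vehicle-only cultures of the same strain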; conditions: S. cerevisiae rad50 strain growth inhibition, hits give high values
Summary of the method: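 Compounds were tested on a yeast strain with an engineered DNA damage repair alteration; the reported value is growth inhibition normalised to vehicle treatment.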

[2] = NCI Yeast Anticancer Drug Screen. Data for the mec2-1 strain (AID 157); conditions: S. cerevisiae mec2-1 strain, hits give high values
Summary of the method: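 Mutant yeast (mec2-1) grown with compound; growth inhibition relative to vehicle control reported.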

[3] = NCI Yeast Anticancer Drug Screen. Data for the sgs1 mgt1 strain (AID 161);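 further: 0% = growth of cultures given vehicle only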; conditions: S. cerevisiae sgs1 mgt1 strain, hits give high values
Summary of the method: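 Growth of a repair-deficient yeast mutant was monitored after compound treatment and expressed as inhibition relative to vehicle-treated cultures.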

[4] = NCI Yeast Anticancer Drug Screen. Data for the cln2 rad14 strain (AID 165);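 further: 0% = growth equal to vehicle treated cultures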; conditions: S. cerevisiae cln2 rad14 strain, hits give high values
Summary of the method: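 Readout is yeast growth inhibition versus vehicle-treated controls, using a strain with cln2 and rad14 alterations exposed to compound.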

[5] = NCI Yeast Anticancer Drug Screen. Data for the bub3 strain (AID 167); conditions: S. cerevisiae bub3 mutant strain, hits give high values
Summary of the method: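 Growth of a checkpoint-deficient yeast mutant is measured after compound exposure. Values represent inhibition relative to vehicle.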

[6] = NCI Yeast Anticancer Drug Screen. Data for the mlh1 rad18 strain (AID 175); conditions: S. cerevisiae mlh1 rad18 strain growth inhibition, hits give high values
Summary of the method: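 Genetically defined yeast (DNA repair-deficient) exposed to compounds; growth inhibition determined relative to vehicle.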

[7] = at 5.0 µM (retest, dose inferred, filed as 0.5)
[8] = at 50.0 µM (retest, dose inferred, filed as 5.0)

SMILES | growth inhibition [1, 7] | growth inhibition [1, 8] | growth inhibition ([1]; at 50.0 µM) | growth inhibition [2, 7] | growth inhibition [2, 8] | growth inhibition ([2]; at 50.0 µM) | growth inhibition [3, 7] | growth inhibition [3, 8] | growth inhibition ([3]; at 50.0 µM) | growth inhibition [4, 7] [%] | growth inhibition [4, 8] | growth inhibition ([4]; at 50.0 µM) | growth inhibition [5, 7] | growth inhibition [5, 8] | growth inhibition ([5]; at 50.0 µM) | growth inhibition [6, 7] | growth inhibition [6, 8] | growth inhibition ([6]; at 50.0 µM)
COc1cc2c(c(OC)c1OC)-c1ccc(SC)c(=O)cc1[C@@H](NC1OC(COC(C)=O)C(OC(C)=O)C(OC(C)=O)C1OC(C)=O)CC2 (some centres undefined) | 0% | -3% | -1.6% | -1% | -3% | 2.55% | 1% | 5% | 9.45% | 3 | -14% | 74.2% (active) | 0% | -7% | 0.9% | 0% | -3% | 7.15%
CCN(CC)CCCNc1ncc(C)c2c1c1ccc3c(O)cccc3c1n2C | 22% | 62% | 29.3% | 8% | 7% | -0.35% | 21% | 40% | -31.9% | 8 | 8% | -17.4% | 19% | 35% | -9.95% | 17% | 34% | -3.05%
COC1C=COC2(C)Oc3c(C)c(O)c4c(O)c(c(C5SCCS5)c(O)c4c3C2=O)NC(=O)/C(C)=C\C=CC(C)C(O)C(C)C(O)C(C)C(OC(C)=O)C1C (centres undefined) | -3% | 96% (active) | 94.7% (active) | 1% | 97% (active) | 96.9% (active) | -5% | 34% | 41.5% | 14 | 97% (active) | 95% (active) | 2% | 99% (active) | 95.8% (active) | 4% | 97% (active) | 95.4% (active)
Cc1cccc2cc3c(cc12)c(C)cc1ccccc13 | -4% | 6% | 64.4% | -6% | -9% | 75.1% (active) | -4% | 30% | 53% | -1 | 1% | 51% | -22% | -12% | 61% | -17% | 2% | 63.6%
Cn1c(N)c(NC(=O)CCl)c(=O)n(C)c1=O | 21% | 20% | 16.4% | 3% | 5% | -5.8% | -13% | -2% | -16.9% | 1 | 2% | 12.8% | 8% | 7% | -2.45% | 7% | 0% | 16.9%
COC/C=N/Nc1ccc([N+](=O)[O-])cc1 | 90% (active) | 98% (active) | 98.6% (active) | 45% | 98% (active) | 98.3% (active) | 90% (active) | 98% (active) | 98% (active) | 46 | 98% (active) | 98.5% (active) | 94% (active) | 98% (active) | 99% (active) | 90% (active) | 98% (active) | 98.5% (active)
O=Nc1cc(-c2ccccc2)c2ccccc2c1O | 14% | 86% (active) | -2.65% | 14% | 96% (active) | 31.9% | 6% | 93% (active) | -10.4% | 15 | 97% (active) | 97.5% (active) | 22% | 95% (active) | 97.4% (active) | 23% | 96% (active) | 2.45%
Clc1ccc(/C=C\c2ccncc2)cc1 | 3% | 58% | 48.2% | 4% | 51% | 44.9% | 4% | 59% | 29.1% | 1 | 7% | 29.7% | 4% | 39% | 30% | -1% | 32% | 62%
C[CH2][Sn]([CH2]C)([O]C(=O)c1c(F)cccc1F)[O][Sn]([CH2]C)([CH2]C)[O]C(=O)c1c(F)cccc1F | 40% | 89% (active) | 81.3% (active) | 34% | 95% (active) | 81.8% (active) | 36% | 95% (active) | 83.2% (active) | 28 | 84% (active) | 72.4% (active) | 45% | 72% (active) | 78.5% (active) | 44% | 93% (active) | 78.2% (active)
COC(=O)[C@@H]1c2cc3c(c(O)c2[C@@H](OC2OC(C)C(OC)C(C)(OC)C2OC)C[C@]1(C)O)C(=O)c1c(O)cc2c(c1C3=O)O[C@H]1O[C@]2(C)[C@H](O)[C@@H](N(C)C)[C@@H]1O (some centres undefined) | 61% | 98% (active) | 90.8% (active) | 45% | 99% (active) | 93% (active) | 35% | 99% (active) | 92.3% (active) | 33 | 98% (active) | 90.6% (active) | 60% | 99% (active) | 91.2% (active) | 79% (active) | 98% (active) | 89.8% (active)
CS(=O)(=O)c1nc(Cl)c(Cl)c(C#N)c1Cl | 50% | 99% (active) | 98.3% (active) | 76% (active) | 99% (active) | 98.9% (active) | 66% | 99% (active) | 99.2% (active) | 23 | 99% (active) | 84.5% (active) | 88% (active) | 99% (active) | 99.2% (active) | 85% (active) | 99% (active) | 99% (active)
COc1ccc(CC2C(=O)NC(C)C(=O)N(C)C3Cc4ccc(cc4)Oc4cc(ccc4O)CC(C(=O)NC(C)C(=O)NC(C)C(=O)N2C)N(C)C3=O)cc1 (centres undefined) | -6% | 54% | 61.1% | 25% | 64% | 39.8% | 25% | 48% | 66.5% | 46 | 72% (active) | 70.5% (active) | 16% | 64% | 59.6% | -1% | 77% (active) | 53.5%
NC(=O)/C=C/C(=O)c1c(Cl)cccc1Cl | 97% (active) | 100% (active) | 91.1% (active) | 99% (active) | 100% (active) | 92% (active) | 99% (active) | 100% (active) | 91.7% (active) | 46 | 98% (active) | 90.3% (active) | 99% (active) | 100% (active) | 88.3% (active) | 100% (active) | 100% (active) | 91% (active)
